The values below come from PubChem BioAssay (NCATS).

Test [1] deals with PAD. The test can be described thus: qHTS profiling for inhibitors of Plasmodium falciparum proliferation (AID 504749). To be noted: P. falciparum in erythrocytes, SYBR Green DNA, 72 h; series mostly up to 28.7 µM. Put shortly:
(§1)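 P. falciparum-infected erythrocytes (0.3% parasitemia, 2.5% hematocrit final) were exposed to compounds for 72 h at 37 C in 5% CO2, then lysed with SYBR Green buffer overnight at room temperature; parasite DNA fluorescence was normalized to artemisinin and DMSO controls.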
In general terms: qHTS replaces the single test concentration by a dilution series.

In test [2] the test system is PC15. Described as above. The conditions noted are these: P. falciparum in erythrocytes, SYBR Green DNA, 72 h; series mostly up to 28.7 µM. Put shortly: as §1
Test [3] concerns PC26. The test is described as above. The conditions noted are these: P. falciparum in erythrocytes, SYBR Green DNA, 72 h; series mostly up to 28.7 µM. In outline: as §1
Test [4] has as its system PC49. Described as above. The conditions noted are these: P. falciparum in erythrocytes, SYBR Green DNA, 72 h; series mostly up to 28.7 µM. Put shortly:
as §1

Test [5] has as its system SC27B. The test is described as above. The conditions noted are these: P. falciparum in erythrocytes, SYBR Green DNA, 72 h; series mostly up to 28.7 µM. Put shortly: as §1
The subject of test [6] is TAB109. The description is as above. To be noted: P. falciparum in erythrocytes, SYBR Green DNA, 72 h; series mostly up to 28.7 µM. In outline: as §1
In test [7] the test system is TAB113. The test is described as above. The conditions noted are these: P. falciparum in erythrocytes, SYBR Green DNA, 72 h; series mostly up to 28.7 µM. Put shortly: as §1
Test [8] has as its system TAB165. Described as above. The conditions noted are these: P. falciparum in erythrocytes, SYBR Green DNA, 72 h; series mostly up to 28.7 µM. Put shortly: as §1
The test system of test [9] is W2. The test is described as above. To be noted: P. falciparum in erythrocytes, SYBR Green DNA, 72 h; series mostly up to 28.7 µM. Put shortly: as §1
Test [10] relates to CRL-7250. In words: Cytotoxic Profiling of Annotated Libraries Using Quantitative High-Throughput Screening (AID 1296008). As to max response: % is scaled to controls: 0 for no effect and ±100 for the full control effect. To be noted: Five cell lines viability, CellTiter-Glo ATP luminescence, 48-72 h; max response: hits give low values. Put shortly: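 Compounds were pin-transferred onto cells and incubated 48 or 72 hr at 37 degree Celsius, 95% humidity. CellTiter-Glo was added, plates sat 10 min at room temperature, then ATP-coupled luminescence was imaged as the viability read-out.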
A general note: In ATP-based viability assays light output follows the ATP content of the culture.

Structures are written as SMILES. “And” between values parts separate entries of the source, which are not always exact repeats. Equal values may be shown once. Inconclusive results are not listed. Values without a mark were called inactive. The source made the active and inactive calls. Calls follow the shape of the dose curve; as a rule, active = well fitted inhibition curve with a large enough effect; inconclusive = small, poorly fitted or top-dose-only effect; inactive = flat fitted curve, though single readings scatter.
Also: nearly all actives have a fitted effect of over 60% in size.
Potency is read from the fitted curve at half-maximal effect.

Consider `Cc1ccc(N(CC2=NCCN2)c2cccc(O)c2)cc1`, for which the Potency result in test [1], in test [2], in [3], in test [4], in test [5] and in test [6] was “inactive” throughout. The Potency entry in test [7], in test [8] and in test [9] was “inactive” in each case.

`CCOC(=O)C1=C[C@]2(CC)CCCN3CCc4c(n1c1ccccc41)[C@@H]32`: the Potency is 15.1 µM (active) in test [3], 12.6 µM (active) in [5], 10 µM (active) in test [6] and 12.6 µM (active) in test [8]. The max response in test [10] is 1.21%. Besides, in [10], the result was inactive.

For `CN1CCN(CCCN2c3ccccc3Sc3ccc(C(F)(F)F)cc32)CC1`, the Potency in test [1] is 12.6 µM (active); in [2], 10 µM (active); in [3], 13.5 µM (active); in test [6] it was 11.2 µM (active); in test [9], 4.78 µM (active). The Potency result in test [7] was “inactive”.

Regarding `CNC[C@H](O)c1cccc(O)c1`, the Potency result in test [2], in test [3], in test [4], in test [5], in test [6] and in test [7] was “inactive” throughout. The Potency result in test [8] is “inactive”. The max response in [10] was -1.79% and -10.1%.

On to `NC[C@H](O)c1ccc(O)c(O)c1`, for which the Potency entry in test [1], in [2], in test [3], in test [4], in test [5] and in test [6] was “inactive” throughout. Moreover, the Potency result in [7], in test [8] and in test [9] was “inactive” in each case.

With `NS(=O)(=O)c1cc2c(cc1Cl)NC=NS2(=O)=O`, the Potency entry in test [1], in test [2], in [3], in test [4], in [5] and in test [6] was “inactive” in each case. In addition, the Potency result in test [7] and in test [9] was “inactive” each time. For the same compound, the max response in test [10] was -0.778% and -4.67%.

For `NC(=O)c1cnccn1`, the Potency result in test [1], in test [2], in test [3], in test [4], in test [5] and in test [6] was “inactive” throughout. For the same compound, the Potency entry in test [7], in [8] and in test [9] was “inactive” each time. In addition, the max response in test [10] was 3.02% and 1.22%.

As for `Cc1c(C)c2c(c(C)c1O)CCC(C)(COc1ccc(CC3SC(=O)NC3=O)cc1)O2` (configuration not stated), the Potency entry in test [2], in [4] and in test [6] was “inactive” each time. Besides, the Potency was 10 µM (active) in test [5], 11.2 µM (active) in [7] and 6.75 µM (active) in [9]. Further, the compound was called inactive in test [10].

As to `CCOC(=O)N1CCC(=C2c3ccc(Cl)cc3CCc3cccnc32)CC1`, the Potency in [1] was 3.16 µM (active); in [2], 11.2 µM (active); in test [3], 12 µM (active); in [4], 4.47 µM (active); in test [5], 6.31 µM (active); in [8], 2.51 µM (active). Moreover, the Potency in [9] was 8.49 µM (active). Also, the Potency result in [6] is “inactive”.

With `Cn1cnc([N+](=O)[O-])c1Sc1ncnc2nc[nH]c12`, the Potency entry in [1], in test [4], in test [5], in test [6] and in [7] was “inactive” throughout. In addition, the Potency in test [8] is 11.2 µM (active); in [10], 3.4 µM (active) and 10.6 µM (active).

As for `Cc1oncc1C(=O)Nc1ccc(C(F)(F)F)cc1`, the Potency result in [1], in [2], in test [3], in test [4], in test [5] and in test [6] was “inactive” in each case. Moreover, the Potency result in test [7] and in test [8] was “inactive” each time. For the same compound, the Potency in test [9] is 3.22 µM (active).

With `N#Cc1ccc(C(c2ccc(C#N)cc2)n2cncn2)cc1`, the Potency result in test [1], in test [2], in test [3], in [4], in test [5] and in [6] was “inactive” in each case. Also, the Potency entry in [7], in [8] and in test [9] was “inactive” in each case.

Regarding `CCc1ccc(CCOc2ccc(CC3SC(=O)NC3=O)cc2)nc1` (configuration not stated), the Potency result in [1], in test [2], in test [3], in [4], in test [5] and in [6] was “inactive” each time. Moreover, the Potency entry in test [7], in [8] and in test [9] was “inactive” each time. Besides, in test [10], the max response is -4.18% and 2.83%.

Consider `CC(C)C[C@H](NC(=O)[C@@H](O)[C@H](N)Cc1ccccc1)C(=O)O`, for which the Potency in test [1] is 10 µM (active); in test [3] it was 9.53 µM (active); in [5] it was 7.94 µM (active); in test [6], 6.31 µM (active); in test [7] it was 7.08 µM (active); in test [8] it was 5.01 µM (active). The Potency in [9] was 1.69 µM (active).

In the case of `CCCc1nc2c(C)cc(-c3nc4ccccc4n3C)cc2n1Cc1ccc(-c2ccccc2C(=O)O)cc1`, the Potency in test [1] was 1 µM (active); in test [2] it was 2.51 µM (active); in [4], 2.51 µM (active); in test [5], 1.58 µM (active); in test [7] it was 2.24 µM (active); in test [8], 1.58 µM (active). The Potency in [9] was 1.9 µM (active). For the same compound, in [10], the max response is -5.08% and 4.25%.

In the case of `Clc1cccc(Cl)c1NC1=NCCN1`, the Potency entry in test [1], in test [2], in test [3], in [4], in test [5] and in [6] was “inactive” throughout. Moreover, the Potency entry in test [7], in [8] and in [9] was “inactive” in each case. Also, in test [10], the max response was 0.663% and -4.74%.

With `NC(N)=NC(=O)c1nc(Cl)c(N)nc1N`, the Potency was 8.91 µM (active) in [1]; 7.08 µM (active) in test [2]; 10 µM (active) in test [6]; 11.2 µM (active) in test [8]; 2.13 µM (active) in test [9]. In addition, in [10], the max response is -0.0311%. Also, the compound was called inactive in test [10].

As for `C#Cc1cccc(Nc2ncnc3cc(OCCOC)c(OCCOC)cc23)c1`, the Potency in test [1] is 11.2 µM (active); in test [9], 4.26 µM (active); in [10], 18.7 µM (active) and 8.41 µM (active). Further, in test [4], the Potency result was “inactive”.

On to `CCCc1nn(C)c2c(=O)[nH]c(-c3cc(S(=O)(=O)N4CCN(C)CC4)ccc3OCC)nc12`, for which the Potency result in test [1], in [2], in test [3], in test [4], in [5] and in test [6] was “inactive” each time. Further, the Potency entry in test [7] and in [8] was “inactive” in each case. Further, in [10], the max response is -31.4% and 2.3%.
